# Source: PubChem BioAssay (NCI)
# The panel holds about 83,000 compounds, 20% with a hit somewhere; the sample as a whole holds those more often.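 Single-concentration screen, 48 h exposure, 96-well plates. Endpoint: percent growth. Below 10 = active.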 A number with no mark means an inactive call. The source made the active and inactive calls.
# Tested on: MCF7 breast
# Assay: NCI-60 one-dose screen, 48 h (100 = growth as untreated, 0 = no growth, -100 = all killed)
# Details: 10 µM unless noted
row,SMILES,growth
1,COc1cccc(CC(C)=C(c2ccc(OCCN(C)C)cc2)c2ccc(OCCN(C)C)cc2)c1,-55.7% (active)
2,N/C(=N\C(N)=N\c1nc2ccccc2s1)c1cccc(Br)c1,77.4%
3,O=C(Nc1ccc(Cl)c(Cl)c1)NS(=O)(=O)c1cnccc1Oc1ccc(F)cc1,58.6%
4,Cc1ccc(S(=O)(=O)NC(=O)n2cc(-c3ccncc3)c(-c3ccc(Cl)c(O)c3)n2)cc1,124%
5,CCN(CC)CCC(CNc1ccnc2cc(Cl)ccc12)c1ccc(Cl)cc1 (stereo unspecified),-70.7% (active)
6,CCN(CC)CCOc1ccc(Cl)c(C)c1,96.2%
7,OC(c1cc2cc(Br)ccc2c2cc(Br)ccc12)C1CCCCN1 (stereo unspecified),-88.2% (active)
8,CCN(CC)CCC(CNc1ccnc2cc(Cl)ccc12)c1ccccc1 (stereo unspecified),26.3%
9,CCCCCCCCCCCCNC(=O)[C@H]1CSC(c2cc3ccccc3s2)N1 (stereo partly specified),42.4%
10,CCCCCCN1CSC(=S)N(CCCCCC)C1,102%
11,CC1(c2ccc(Cl)cc2)OC(=O)CC(=O)O1,101%
12,O=C(NS(=O)(=O)c1ccc2ccccc2c1)n1cc(-c2ccncc2)c(-c2ccc(Cl)c(O)c2)n1,114%
13,CN(C)CCOC(=O)Nc1ccccc1Cl,103%
14,Cc1c(C(=O)/C=C/c2csc3ccccc23)[n+](=O)c2ccccc2n1[O-],9.38% (active)
15,CN(C)CCCN(c1nc(C(Cl)(Cl)Cl)ns1)c1nc(C(Cl)(Cl)Cl)ns1,-34.3% (active)
16,CCN(CC)CCC(CNc1c2ccc(Cl)cc2nc2ccc(OC)cc12)c1ccccc1 (stereo unspecified),-38.6% (active)
17,CN1CCN(Cc2ccc(NC(=O)c3nc4ccc5[nH]ncc5c4c4c3CCC4)cc2C(F)(F)F)CC1,-29.7% (active)
18,COc1ccc(N=Cc2c(O)ccc3c2oc2cc(Cl)c(O)c(Cl)c23)cc1,69.6%

row,SMILES,growth
1,O=C(O)C1CCCCN1c1nc(Cl)nc(Cl)n1 (stereo unspecified),100%
2,C=CCn1c2ccccc2c2c3c(c4c5ccccc5n(CC=C)c4c21)C(=O)N(O)C3=O,13%
3,Nc1cccc(Cl)c1N,39.6%
4,Cc1csc(NC(c2ccc(Br)cc2)c2c(C)nc3ccccn23)n1 (stereo unspecified),83.3%
5,COc1cc(-c2nn(C(=O)NS(=O)(=O)c3ccccc3)cc2-c2ccncc2)ccc1Cl,94.6%
6,N=c1ccc2nc3ccc(N)cc3sc-2c1,14.6%
7,Cc1ccc(Cc2c(C=O)nc(N)[nH]c2=O)c2ccccc12,103%
8,CCN(CC)CCCC(C)Nc1c2ccc(Cl)cc2nc2cc(OC)c(OC)cc12 (stereo unspecified),0.0607% (active)
9,CCCCCCCCCCCCNC(=O)[C@H]1CSC(c2ccsc2)N1 (stereo partly specified),-67.5% (active)
10,CC(C)(C)NCCC(O)c1cc2c(Cl)cc(Cl)cc2c2cc(C(F)(F)F)ccc12 (stereo unspecified),-81.3% (active)
11,COc1cc2c(cc1O)CCN1C[C@@H](CC(C)C)[C@@H](O)C[C@@H]21,102%
12,Nc1ccc(C(=O)CSc2nc3ccccc3[nH]2)cc1,92.9%
13,CCCC(=O)Oc1ccc(/C(=C(\C)c2ccccc2)c2ccc(OCCN(CC)CC)cc2)cc1,34.5%
14,C/C=C(\C)C(C(=O)NC1CCCCC1)N(C(=O)C1CCc2cc(F)ccc2O1)c1ccc(Cl)cc1 (stereo unspecified),99.1%
15,Cn1ccc(=O)c(S(N)(=O)=O)c1,111%
16,O=c1[nH]c(NCc2ccccc2)nc2nc(Nc3ccc(NC(=S)Nc4ccccc4)cc3)nc(-c3ccc(O)cc3O)c12,96.7%
17,COc1ccc(-n2c(-c3ccccc3)c(-c3ccccc3)c3c(SCC(=O)N/N=C/c4ccc(Cl)cc4)ncnc32)cc1,85%
18,COc1ccc(S(=O)(=O)NCCCNc2nccc(-c3c(-c4cccc([N+](=O)[O-])c4)nc4sccn34)n2)cc1,34.5%
